# GSTO1 counter = blocks human GSTO1 in RBBP9 counter-screen; P78417; recombinant GSTO1, activity-based probe fluorescence polarization; inhibition, % at 5.96 µM; hit rate 1.1% among 300,000;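 active means inhibition above the campaign mean inhibition plus 3 SD, cut at about 35% in these data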;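 further: 0% = GSTO1-1 with DMSO and 100% = wells lacking GSTO1-1 enzyme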
# PME-1 primary = blocks human protein phosphatase methylesterase 1; Q9Y570; recombinant PME-1, FP-Rh probe fluorescence polarization; inhibition, % at 5.9 µM; hit rate 0.53% among 320,000; AID 2130;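 active means inhibition above the campaign mean of all compounds plus 3 SD, cut at about 26% in these data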;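 further: competitive labeling of PME-1 active site by serine hydrolase directed probe; 0% = PME-1 with DMSO and 100% = wells lacking PME-1 enzyme; inhibitors block probe labeling so polarization falls and inhibition rises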
# Target sequence (Q9Y570 whole entry, looked up): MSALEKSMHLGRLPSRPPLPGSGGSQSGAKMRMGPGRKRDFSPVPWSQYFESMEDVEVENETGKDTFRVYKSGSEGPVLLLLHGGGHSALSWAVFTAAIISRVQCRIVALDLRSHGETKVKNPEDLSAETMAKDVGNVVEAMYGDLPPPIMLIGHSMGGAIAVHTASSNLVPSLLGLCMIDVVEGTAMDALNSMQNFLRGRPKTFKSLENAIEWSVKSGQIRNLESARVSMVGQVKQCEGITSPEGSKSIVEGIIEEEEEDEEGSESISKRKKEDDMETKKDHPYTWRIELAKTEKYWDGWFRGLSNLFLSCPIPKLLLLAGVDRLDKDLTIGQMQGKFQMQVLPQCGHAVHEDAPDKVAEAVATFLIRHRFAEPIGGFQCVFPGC
# Fam108B counter = counter-screen for RBBP9 inhibitors: inhibitors of mouse Fam108B; recombinant Fam108B, FP-Rh probe fluorescence polarization; inhibition, % at 9.51 µM; hit rate 0.33% among 300,000; AID 1947;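 active means inhibition above the screen mean inhibition plus 3 SD, computed separately per campaign, cut at about 18% in these data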;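 further: inhibitors lower polarization as less probe binds the enzyme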
# pPAFAH inh = pPAFAH (human) enzyme inhibition. recombinant pPAFAH, FP-rhodamine probe fluorescence polarization. inhibition, % at 3.39 µM. hit rate 1.5% among 330,000. AID 463082;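 active means inhibition above the mean inhibition across the screen plus 3 SD, cut at about 25% in these data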;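 further: inhibitors block binding of the rhodamine activity-based probe so polarization drops; 0% = enzyme with DMSO and 100% = wells lacking pPAFAH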
# PAD4 FP inh = blocks human protein arginine deiminase 4; Q9UM07; recombinant PAD4, RCA probe fluorescence polarization; inhibition, % at 6.36 µM; hit rate 0.41% among 330,000;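 active means percent inhibition above a cutoff equal to the mean of all tested compounds plus 3 SD, cut at about 15% in these data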;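 further: 0% = PAD4 with RCA probe and DMSO and 100% = probe without PAD4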
# * hit, by the source's call; / = no result given. Rows were chosen to be rich in hits. Some 2.3% of all compounds tested hit in one or more screens of this group.
SMILES,GSTO1 counter,PME-1 primary,Fam108B counter,pPAFAH inh,PAD4 FP inh
O=C(OCc1ccc(F)cc1)c1ccc2c(c1)-c1ccccc1C2=O,-3,0,0,9,1
CCN1CC(CN(C)Cc2nc(-c3ccc(C(F)(F)F)cc3)oc2C)CC1=O (centres undefined),7,-6,2,30*,-6
CC(=O)Nc1cccc(NC(=O)c2cc([N+](=O)[O-])ccc2N2CCCCC2)c1,/,5,/,4,0
COc1cc(/C=C/C(=O)OCC(=O)Nc2cc(S(=O)(=O)N(C)C)ccc2Cl)ccc1O,-13,4,-1,8,0
Cc1ccc(S(=O)(=O)N2CN(Cc3ccco3)c3nc4ccccc4nc32)cc1,11,1,1,13,16*
COc1ccc(N2CC(C(=O)Nc3cccnc3)CC2=O)cc1 (centres undefined),-1,-1,-1,-1,1
CCCOc1ccc(/C=N/NC(=S)Nc2ccccc2[N+](=O)[O-])c(O)c1,-27,30*,2,15,-3
COc1ccc(N2CC(C(=O)N(C)CC(=O)Nc3ccc(Cl)c(C(F)(F)F)c3)CC2=O)c(OC)c1 (centres undefined),-4,-4,-1,9,-5
CS(=O)(=O)N1CCC(C(=O)N2CCN(C(c3ccccc3)c3ccccc3)CC2)CC1,4,2,-1,4,-2
CCN(C(=O)CSc1cc(-c2ccccc2)c2ccc(OC)cc2n1)C1CCS(=O)(=O)C1 (centres undefined),-11,2,-5,26*,2
Cc1cc(OC(=O)N2CCOCC2)cc(C)c1Cl,2,-5,0,7,4
O=C(c1ccccc1NS(=O)(=O)c1ccc(F)cc1F)N1CCCCC1,/,/,/,5,2
CN(C)c1ccc(/C=N/N=C2/NC(=O)/C(=C/c3ccc([N+](=O)[O-])cc3)S2)cc1,49*,11,2,20,0
CC(=O)c1ccc2c(c1)C1C=CCC1C(c1ccncc1)N2 (centres undefined),44*,-7,14,13,-10
O=C(CCN1CCN(c2ccccc2F)CC1)Nc1ccc2c(c1)OCO2,-6,5,-1,4,-3
COc1cc2cc3c(N)c(C(=O)NCc4ccco4)sc3nc2cc1OC,-17,47*,17,24,-6
C/C(N)=C(/C#N)C(=O)CSc1nc2ccccc2c(=O)n1-c1ccc(C)c(Cl)c1,-15,-4,-15,-3,-4
O=C(Nc1ccc(N2CCCC2)cc1)c1ccc(Br)o1,11,-3,9,7,-4
CCc1ccc(NC(=O)CSc2nc(CSc3ccc(C)cc3)cc(=O)[nH]2)cc1,-20,-7,-4,27*,-2
COc1ccc(C(=O)CC(=O)C(=O)Nc2cc(C)ccc2C)cc1,6,1,-2,2,2
O=C(NCc1ccco1)c1cc2c(s1)CSC2,-6,-12,7,28*,-2
Cc1c(OC(C)C(=O)NCc2ccncc2)ccc2c3c(c(=O)oc12)CCCC3 (centres undefined),-13,-1,1,3,3
Cc1cccc(NC(=O)CSCC(=O)Nc2ccccc2C(=O)NC2CC2)c1,6,-5,1,1,1
CC1(OC(=O)c2cnc3ccccc3n2)C(=O)C=C2C=C(c3ccc(C#N)cc3)OC=C2C1=O (centres undefined),9,-4,0,11,-4
O=[N+]([O-])c1cccc(N/N=C/c2cc([N+](=O)[O-])ccc2O)c1,14,5,1,28*,1
SMILES,GSTO1 counter,PME-1 primary,Fam108B counter,pPAFAH inh,PAD4 FP inh
Cc1ccc(NS(=O)(=O)c2ccc(C(=O)NCc3ccncc3)cc2)cc1,12,2,-1,26*,-1
Cc1ccn2c(=O)nc(SCC(=O)Nc3ccc4c(c3)OCCO4)nc2c1,9,-2,-1,4,3
COc1cc2[nH]c(C(=O)NN)c(N)c2cc1OC,39*,4,9,9,8
COc1ccc(C2CC(c3ccc(OC)c(OC)c3)=NN2S(C)(=O)=O)cc1 (centres undefined),-2,33*,-4,1,-3
CCOC(=O)c1ccc(NC(=O)C2CCN(C(=O)c3ccc(OC)c(OC)c3)CC2)cc1,6,-5,-4,29*,2
Cc1c(C)n(Cc2ccc(F)cc2)c2ccc(C(=O)N3CCN(c4ccccn4)CC3)cc12,-1,-26,-10,-24,-100
COc1cc(/C=C/c2ccc3cccc(O)c3n2)ccc1O,18,34*,14,14,-5
C[C@@H]1NC(=O)c2cc([N+](=O)[O-])cc(I)c2OCC[C@@H](C(N)=O)NC(=O)[C@H](CCCCN)NC1=O,-8,0,-5,7,-5
Cc1c(C(=O)O)cccc1-n1c(C)cc(/C=C(/C#N)C(=O)NCc2ccccc2)c1C,3,-7,-1,29*,3
COc1ccc(C(=O)OC(C)C(=O)NCC2CCCCC2)cc1S(=O)(=O)N1CCOCC1 (centres undefined),/,3,/,1,-4
CCOC(=O)N1CCN(Cc2nc3cc(NC(=O)CC)ccc3n2C)CC1,4,-7,-1,1,2
Cc1ccc(S(=O)(=O)Oc2ccc(C3C4=C(CCCC4=O)OC4=C3C(=O)CCC4)cc2)cc1,7,-3,-1,2,5
CCOC(=O)c1c(C)oc2c1cc(NS(=O)(=O)c1ccc(C(=O)O)cc1)c1ccccc12,24,-5,3,29*,-15
O=C(N/N=C/c1sc2ccccc2c1O)c1ccccc1,17,0,1,17,3
Cc1nc2nc(NCc3cccs3)nn2c(C)c1Cl,0,3,-1,0,-1
COc1ccc(N=Nc2nc(-c3ccccc3)c(-c3ccccc3)[nH]2)cc1,-19,28*,10,7,-3
Cc1ccc(C)c(-c2cc(C(=O)NNC(=S)NCC(C)C)c3ccccc3n2)c1,-11,0,1,26*,-3
CC(=O)NC(CC(=O)OCC(=O)N1CCc2ccccc21)c1ccccc1 (centres undefined),2,-2,-4,8,1
N#C/C(=C\c1ccc(Cl)c([N+](=O)[O-])c1)c1ccccn1,19,4,-5,1,7
CC1=NN(C(N)=S)C(=O)C1N=Nc1cccc2ccccc12 (centres undefined),-20,3,23*,13,4
COc1cccc(CNc2ccccc2O)c1OCc1ccccc1F,36*,2,9,20,-20
Cc1ccc(N2C3=C(C(=O)CC(C)(C)C3)C(c3cn(C)nc3C)C3=C2CC(C)(C)CC3=O)cc1,2,-1,2,27*,10
N#CC1=C(S)N(c2ccccc2)C(c2ccco2)NC1=O (centres undefined),17,-1,-4,4,0
O=C(CNC(=O)C12CC3CC(CC(C3)C1)C2)N/N=C\c1ccco1,0,0,3,2,3
Cc1ccc(C)c(OCCC(=O)OCC(=O)NCc2ccc(F)cc2)c1,2,7,-4,30*,2
O=C(CNC(=O)c1ccco1)OCN1C(=O)c2ccccc2C1=O,37*,0,1,0,-1
